According to PubChem BioAssay:
The source made the active and inactive calls.

Tests used:
[1] = tested on: PRMT1 (protein arginine N-methyltransferase 1); experiment: PRMT1 binders on small-molecule microarrays, primary screen, biochemical, small-molecule microarray, 635 nm fluorescence (AID 1088); conditions: small-molecule microarray binding, higher = more signal;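 note: binding of Prmt1 protein to compounds spotted on small-molecule microarray slides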
[2] = yeast growth modulation, basal conditions, primary screen, YJM789 clinical isolate, OD600, 24 h (AID 1089);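 note: growth of clinical yeast isolate S. cerevisiae YJM 789 seeded 1000 cells per well; test concentration not given here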; conditions: S. cerevisiae YJM789 growth, higher = more signal, called active from +8 up or from −8 down
[3] = fission yeast growth modulation, primary screen, strain 972, OD600, 24 h, no modulator (AID 1090);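 note: basal condition with compound alone and no growth modifier present; test concentration not given here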; conditions: S. pombe 972 growth, higher = more signal, called active from +8 up or from −8 down
[4] = S. cerevisiae growth modulation with rapamycin, primary screen, strain BY4716, OD600, 96 h (AID 1091); conditions: higher = more signal, called active from +8 up or from −8 down; note: test concentration not given here
[5] = target: Torsin-1A-interacting protein 2 (Homo sapiens) (UniProt Q8NFQ8); experiment: LULL1 binders on small-molecule microarray, primary screen, cell lysate, human LULL1 lysate, 635/667 nm fluorescence (AID 1092); conditions: hLULL1 lysate binding, 635 nm fluorescence, higher = more signal;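 note: probe is lysate of COS7 cells overexpressing human LULL1; score merges per-feature 667 nm fluorescence with signal-to-noise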
[6] = E. coli growth modulation, two-sided OD650, primary screen, E. coli filamentation project, strain DRC41, 24 h (AID 1093); conditions: OD650, 24 h, higher = more signal, called active from +8 up or from −8 down;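 note: MC1000 strain lacking acrAB efflux and sulA so SOS filamentation is blocked; test concentration not given here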
[7] = small-molecule microarray binders of probe aLefty2, primary screen, biochemical, biotinylated probe, 635/667 nm fluorescence (AID 1094); conditions: higher = more signal;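 note: score merges spot fluorescence near 667 nm with spot signal-to-noise ratio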
[8] = tested on: Noggin (protein binding on small-molecule microarray); experiment: Noggin binders on small-molecule microarray, primary screen, biochemical, 635/667 nm fluorescence (AID 1095); conditions: 635 nm fluorescence, higher = more signal;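 note: score merges 667 nm feature fluorescence with signal to noise over triplicate slides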
[9] = target: Neurogenic locus notch homolog protein 3 (Homo sapiens) (UniProt Q9UM47); experiment: NOTCH3 binders on small-molecule microarray, primary screen, biochemical, 635/667 nm fluorescence (AID 1096); conditions: NOTCH3 binding, 635 nm fluorescence, higher = more signal
[10] = small-molecule microarray binders of probe aEGFR, primary screen, biochemical, biotinylated probe, 635/667 nm fluorescence (AID 1097); conditions: higher = more signal;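 note: probe is a biotinylated anti-EGFR antibody binding compounds printed on slides; score combines fluorescence near 667 nm and signal to noise of each spot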
[11] = tested on: Plasmodium falciparum Sir2 (PF13_0152, Sir2A); experiment: pfSir2 binders on small-molecule microarrays, primary screen, biochemical, small-molecule microarray, 635 nm fluorescence (AID 1098); conditions: small-molecule microarray binding, fluorescence 635 nm; higher = more signal;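 note: score merges spot fluorescence intensity with its signal-to-noise ratio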
[12] = small-molecule microarray binders of probe aDKK1, primary screen, biochemical, biotinylated probe, 635/667 nm fluorescence (AID 1099); conditions: higher = more signal;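 note: score merges 667nm spot fluorescence with signal to noise across triplicate slides; reference of the scale not given here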
[13] = small-molecule microarray binders of probe aCHRDL2, primary screen, biochemical, biotinylated probe, 635/667 nm fluorescence (AID 1100); conditions: higher = more signal
[14] = splicing luciferase reporter signal modulators, primary screen, spliceosome inhibition project, cell-based, HEK293, splice +/- reporter (AID 1101); conditions: luminescence, 24 h, higher = more signal, called active from +8 up or from −8 down;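 note: HEK293 cells carrying a splicing-competent luciferase reporter gene; test concentration not given here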
[15] = target: Fibroblast growth factor 10 (Homo sapiens) (UniProt O15520); experiment: FGF10 binders on small-molecule microarrays, primary screen, biochemical, small-molecule microarray, 635 nm fluorescence (AID 1102); conditions: FGF10 binding, fluorescence 635 nm, higher = more signal
[16] = tested on: glycogen synthase kinase-3 (GSK3A per assay name; protocol says GSK3B); experiment: GSK3 binders on small-molecule microarrays, primary screen, biochemical, small-molecule microarray, 635 nm fluorescence, GSK3A (AID 1103); conditions: small-molecule microarray binding, fluorescence 635 nm; higher = more signal; note: the record names both GSK3A and GSK3B
[17] = target: Epidermal growth factor receptor (Homo sapiens) (UniProt P00533); experiment: EGFR binders on small-molecule microarrays, primary screen, biochemical, small-molecule microarray, 635 nm fluorescence (AID 1104); conditions: EGFR binding, higher = more signal;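 note: score merges 667 nm emission intensity with spot signal to noise over triplicate slides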
[18] = target: Follistatin-related protein 3 (Homo sapiens) (UniProt O95633); experiment: FSTL3 binders on small-molecule microarrays, primary screen, biochemical, small-molecule microarray, 635 nm fluorescence (AID 1105); conditions: FSTL3 binding, higher = more signal;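 note: score merges emission near 667 nm and signal to noise per printed spot across three slides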
[19] = target: Dickkopf-related protein 1 (Homo sapiens) (UniProt O94907); experiment: DKK1 binders on small-molecule microarrays, primary screen, biochemical, small-molecule microarray, 635 nm fluorescence scan (AID 1106); conditions: DKK1 binding, higher = more signal;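 note: score merges emission near 667 nm with signal to noise over three replicate slides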
[20] = tested on: Inhibin beta A chain (activin A); experiment: INHBA (activin A) binders on microarrays, primary screen, biochemical, small-molecule microarray, 635 nm fluorescence scan (AID 1107); conditions: small-molecule microarray binding, higher = more signal;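 note: mouse activin A protein probed at 4.33 µg/mL on printed slides; score merges bound-protein fluorescence near 667 nm with spot signal-to-noise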

Follistatin-related protein 3 (Homo sapiens), sequence (O95633 whole entry, looked up): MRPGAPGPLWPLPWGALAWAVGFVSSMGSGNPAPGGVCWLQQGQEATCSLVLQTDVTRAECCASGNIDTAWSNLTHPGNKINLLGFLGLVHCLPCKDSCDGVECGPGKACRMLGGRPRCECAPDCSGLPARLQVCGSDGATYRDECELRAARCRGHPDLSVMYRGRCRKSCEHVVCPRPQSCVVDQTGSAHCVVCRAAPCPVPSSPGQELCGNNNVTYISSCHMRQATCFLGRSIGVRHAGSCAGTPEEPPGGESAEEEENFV
Fibroblast growth factor 10 (Homo sapiens), sequence (O15520 whole entry, looked up): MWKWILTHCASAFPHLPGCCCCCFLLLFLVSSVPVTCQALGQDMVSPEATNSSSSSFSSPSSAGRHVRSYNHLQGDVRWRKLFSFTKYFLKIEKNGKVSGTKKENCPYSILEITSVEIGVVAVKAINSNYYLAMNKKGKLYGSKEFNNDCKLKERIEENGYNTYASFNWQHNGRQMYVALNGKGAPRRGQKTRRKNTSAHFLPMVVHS
Dickkopf-related protein 1 (Homo sapiens), sequence (O94907 whole entry, looked up): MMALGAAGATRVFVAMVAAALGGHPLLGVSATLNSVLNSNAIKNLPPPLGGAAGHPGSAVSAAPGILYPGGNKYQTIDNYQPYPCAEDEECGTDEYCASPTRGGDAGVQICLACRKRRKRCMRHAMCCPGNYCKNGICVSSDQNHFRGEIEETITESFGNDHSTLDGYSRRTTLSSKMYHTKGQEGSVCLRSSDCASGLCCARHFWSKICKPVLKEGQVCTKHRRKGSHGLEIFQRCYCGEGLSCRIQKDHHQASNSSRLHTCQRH
Torsin-1A-interacting protein 2 (Homo sapiens), sequence (Q8NFQ8 whole entry, looked up): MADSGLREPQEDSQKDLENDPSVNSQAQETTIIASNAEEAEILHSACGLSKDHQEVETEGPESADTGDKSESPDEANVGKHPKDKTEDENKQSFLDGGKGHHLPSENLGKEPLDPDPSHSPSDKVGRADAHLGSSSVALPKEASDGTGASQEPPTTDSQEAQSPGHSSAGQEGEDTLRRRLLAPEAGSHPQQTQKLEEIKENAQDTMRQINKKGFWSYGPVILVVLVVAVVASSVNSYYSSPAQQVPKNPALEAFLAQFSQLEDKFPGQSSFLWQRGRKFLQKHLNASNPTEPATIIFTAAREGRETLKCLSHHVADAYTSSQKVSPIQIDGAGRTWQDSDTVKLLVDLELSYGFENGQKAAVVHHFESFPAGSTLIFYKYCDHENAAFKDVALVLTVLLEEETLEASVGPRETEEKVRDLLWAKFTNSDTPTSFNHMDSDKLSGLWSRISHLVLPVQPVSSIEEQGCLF
Epidermal growth factor receptor (Homo sapiens), sequence (P00533 whole entry, looked up): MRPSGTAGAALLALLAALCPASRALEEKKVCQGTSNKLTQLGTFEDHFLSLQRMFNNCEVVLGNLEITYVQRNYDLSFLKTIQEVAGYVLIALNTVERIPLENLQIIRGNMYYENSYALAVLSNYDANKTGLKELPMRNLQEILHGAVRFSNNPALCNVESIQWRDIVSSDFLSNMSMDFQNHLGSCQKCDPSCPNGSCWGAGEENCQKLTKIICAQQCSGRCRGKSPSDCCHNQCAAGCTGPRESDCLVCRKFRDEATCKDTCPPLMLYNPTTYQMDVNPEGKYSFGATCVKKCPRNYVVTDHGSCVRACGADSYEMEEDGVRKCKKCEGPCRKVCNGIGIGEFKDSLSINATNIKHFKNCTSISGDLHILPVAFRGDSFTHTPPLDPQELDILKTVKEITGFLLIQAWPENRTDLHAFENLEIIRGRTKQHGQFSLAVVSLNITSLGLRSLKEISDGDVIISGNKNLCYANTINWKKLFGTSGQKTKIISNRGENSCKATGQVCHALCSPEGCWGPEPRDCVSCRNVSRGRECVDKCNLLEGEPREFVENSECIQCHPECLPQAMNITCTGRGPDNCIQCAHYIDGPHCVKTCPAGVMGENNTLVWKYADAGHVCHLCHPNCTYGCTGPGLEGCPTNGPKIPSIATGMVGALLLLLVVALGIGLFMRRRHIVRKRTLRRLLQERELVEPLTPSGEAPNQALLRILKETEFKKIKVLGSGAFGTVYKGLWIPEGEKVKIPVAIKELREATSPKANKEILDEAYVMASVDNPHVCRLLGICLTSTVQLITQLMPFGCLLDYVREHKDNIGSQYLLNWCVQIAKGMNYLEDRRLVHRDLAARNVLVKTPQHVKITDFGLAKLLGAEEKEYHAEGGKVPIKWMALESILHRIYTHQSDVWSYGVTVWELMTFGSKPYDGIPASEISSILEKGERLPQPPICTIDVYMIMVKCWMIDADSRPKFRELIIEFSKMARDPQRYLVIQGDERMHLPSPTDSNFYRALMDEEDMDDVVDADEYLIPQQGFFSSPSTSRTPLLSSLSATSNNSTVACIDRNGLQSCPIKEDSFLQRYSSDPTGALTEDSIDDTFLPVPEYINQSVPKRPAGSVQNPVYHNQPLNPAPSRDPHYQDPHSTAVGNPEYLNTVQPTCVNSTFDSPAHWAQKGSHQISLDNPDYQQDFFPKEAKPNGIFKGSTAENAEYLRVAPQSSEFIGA
Neurogenic locus notch homolog protein 3 (Homo sapiens), sequence (Q9UM47 whole entry, looked up): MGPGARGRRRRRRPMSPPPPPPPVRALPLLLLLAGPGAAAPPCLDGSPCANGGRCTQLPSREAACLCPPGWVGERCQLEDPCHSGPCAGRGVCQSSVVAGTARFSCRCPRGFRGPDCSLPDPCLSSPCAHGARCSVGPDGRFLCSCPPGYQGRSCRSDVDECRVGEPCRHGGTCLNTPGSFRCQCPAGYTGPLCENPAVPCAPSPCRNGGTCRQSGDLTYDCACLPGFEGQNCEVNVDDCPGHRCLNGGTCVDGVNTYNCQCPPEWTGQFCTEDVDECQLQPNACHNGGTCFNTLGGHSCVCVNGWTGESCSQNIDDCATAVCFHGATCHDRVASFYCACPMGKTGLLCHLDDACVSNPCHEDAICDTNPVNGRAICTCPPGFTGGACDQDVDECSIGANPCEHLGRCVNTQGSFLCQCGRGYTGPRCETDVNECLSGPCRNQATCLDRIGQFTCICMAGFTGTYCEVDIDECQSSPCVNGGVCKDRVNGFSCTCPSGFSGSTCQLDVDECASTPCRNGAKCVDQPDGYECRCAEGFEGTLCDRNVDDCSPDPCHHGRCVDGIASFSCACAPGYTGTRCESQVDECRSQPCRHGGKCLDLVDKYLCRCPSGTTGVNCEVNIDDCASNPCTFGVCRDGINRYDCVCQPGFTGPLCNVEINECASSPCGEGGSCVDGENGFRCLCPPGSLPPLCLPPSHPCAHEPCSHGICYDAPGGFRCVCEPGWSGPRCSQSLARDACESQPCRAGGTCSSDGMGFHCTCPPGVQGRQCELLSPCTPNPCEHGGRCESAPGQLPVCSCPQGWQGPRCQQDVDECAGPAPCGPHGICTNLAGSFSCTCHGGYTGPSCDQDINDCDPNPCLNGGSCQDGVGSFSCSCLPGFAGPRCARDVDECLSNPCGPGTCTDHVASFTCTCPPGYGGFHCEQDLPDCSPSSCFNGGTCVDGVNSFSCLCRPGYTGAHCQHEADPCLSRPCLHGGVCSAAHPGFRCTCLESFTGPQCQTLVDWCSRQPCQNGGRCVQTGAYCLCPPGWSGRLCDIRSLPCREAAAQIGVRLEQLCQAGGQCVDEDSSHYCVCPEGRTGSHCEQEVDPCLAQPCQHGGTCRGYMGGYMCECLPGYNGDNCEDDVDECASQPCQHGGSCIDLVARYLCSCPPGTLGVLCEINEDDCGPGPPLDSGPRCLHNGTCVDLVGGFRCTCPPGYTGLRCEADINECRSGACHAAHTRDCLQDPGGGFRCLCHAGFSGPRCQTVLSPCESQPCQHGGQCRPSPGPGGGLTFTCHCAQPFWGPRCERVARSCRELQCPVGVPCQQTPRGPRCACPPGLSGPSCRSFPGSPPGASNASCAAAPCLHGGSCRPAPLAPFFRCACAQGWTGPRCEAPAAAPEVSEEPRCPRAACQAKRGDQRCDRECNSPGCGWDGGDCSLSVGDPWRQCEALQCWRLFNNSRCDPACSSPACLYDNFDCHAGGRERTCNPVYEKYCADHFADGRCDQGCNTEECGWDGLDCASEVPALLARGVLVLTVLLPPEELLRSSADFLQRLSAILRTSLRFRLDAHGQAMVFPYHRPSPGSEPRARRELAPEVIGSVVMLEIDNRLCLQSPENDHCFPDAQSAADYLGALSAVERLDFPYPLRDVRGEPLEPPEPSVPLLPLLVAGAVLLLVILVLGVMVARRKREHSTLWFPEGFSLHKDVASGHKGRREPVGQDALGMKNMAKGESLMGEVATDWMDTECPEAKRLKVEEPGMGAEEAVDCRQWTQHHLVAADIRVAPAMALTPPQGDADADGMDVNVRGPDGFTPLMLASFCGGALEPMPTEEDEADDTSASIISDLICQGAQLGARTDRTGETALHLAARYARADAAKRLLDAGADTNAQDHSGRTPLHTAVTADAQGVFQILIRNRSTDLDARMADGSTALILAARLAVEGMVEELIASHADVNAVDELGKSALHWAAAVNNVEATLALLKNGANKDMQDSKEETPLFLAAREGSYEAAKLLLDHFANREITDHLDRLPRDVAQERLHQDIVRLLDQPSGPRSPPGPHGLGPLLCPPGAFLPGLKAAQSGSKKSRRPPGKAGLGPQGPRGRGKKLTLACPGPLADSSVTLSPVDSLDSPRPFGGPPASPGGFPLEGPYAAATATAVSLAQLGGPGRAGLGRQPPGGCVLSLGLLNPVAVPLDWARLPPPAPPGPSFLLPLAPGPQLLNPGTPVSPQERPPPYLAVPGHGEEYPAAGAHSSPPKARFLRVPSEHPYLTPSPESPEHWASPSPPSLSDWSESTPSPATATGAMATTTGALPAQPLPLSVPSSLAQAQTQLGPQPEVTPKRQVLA

SMILES | composite z-score [1] | z-score [2] | z-score [3] | z-score [4] | composite z-score [5] | z-score [6] | composite z-score [7] | composite z-score [8] | composite z-score [9] | composite z-score [10] | composite z-score [11] | composite z-score [12] | composite z-score [13] | z-score [14] | composite z-score [15] | composite z-score [16] | composite z-score [17] | composite z-score [18] | composite z-score [19] | composite z-score [20]
CO[C@@H]1COC(=O)CCC[C@@H](C)[C@H](OC)COC(=O)CCC[C@H]1C | 0.408 | 0.376 (inactive) | 0.852 (inactive) | 0.294 (inactive) | -0.431 | -0.0526 (inactive) | -0.234 | 0.6 | 0.636 | -0.0967 | 0.691 | -0.224 | -0.755 | 0.349 (inactive) | 0.0939 | 0.534 | 0.379 | 0.715 | 0.731 | -0.0672
CCOC(=O)CCN1C(=O)[C@H]2[C@H]3[C@H](O)[C@H](O)CC(=NNC(=O)OCc4ccc(OC)cc4)[C@@H]3CC[C@H]2C1=O | 0.372 | -0.162 (inactive) | 0.151 (inactive) | -0.3 (inactive) | 0.97 | 0.0856 (inactive) | -0.157 | 0.38 | 1.08 | -0.0986 | 0.0745 | -0.0545 | -0.476 | 0.454 (inactive) | 0.567 | 0.754 | 0.593 | 1.32 | 0.819 | 0.334
CCc1cccc(NC(=O)O[C@H]2[C@H](OC(=O)Nc3ccc4c(c3)OCO4)[C@@H](OC(=O)Nc3ccc4c(c3)OCO4)[C@@H](OC)O[C@@H]2CO)c1 | 1.54 | 1.41 (inactive) | 1.5 (inactive) | -2.13 (inactive) | 3.59 | 1.47 (inactive) | 0.166 | 1.22 | 1.08 | -0.0488 | 0.402 | -0.144 | -0.0627 | -0.637 (inactive) | 1.38 | 1.35 | 0.446 | 1.32 | 0.583 | 0.863
O=C(CS)NCCCCCNC(=O)[C@@H]1C[C@@H]2C(=O)N[C@@H](Cc3ccccc3)C(=O)N2[C@@H]1c1ccc(O)cc1 | 1.47 | 0.176 (inactive) | -0.321 (inactive) | 0.858 (inactive) | 3.06 | 1.28 (inactive) | -0.0687 | -0.306 | 0.373 | -0.104 | 1 | 0.121 | 0.526 | 0.339 (inactive) | 1.02 | 1.17 | -0.146 | 0.265 | 0.325 | -0.516
CCOC(=O)[C@H](Cc1ccccc1)NC(=O)CCC1CC(OC(=O)NCc2ccc3c(c2)OCO3)CC2(CCCC(COC(=O)NCc3cccc(C(F)(F)F)c3)O2)O1 (stereo not given in full) | 1.35 | -0.594 (inactive) | 0.926 (inactive) | 0.287 (inactive) | 0.735 | -1.29 (inactive) | -0.0383 | 0.606 | 1.11 | 0.0293 | 0.239 | 0.113 | -0.338 | -1.18 (inactive) | 0.984 | 0.584 | 0.314 | 1 | 0.495 | 0.321
COCC(=C=CC[C@@H](O)c1ccccc1OCCO)CCO | 0.68 | 0.621 (inactive) | 0.0008 (inactive) | 0.199 (inactive) | 2.36 | 0.71 (inactive) | 0.0378 | 0.436 | 0.442 | -0.0332 | 0.718 | 0.117 | 0.09 | 0.0385 (inactive) | 1.49 | -0.0421 | -0.423 | 0.135 | 0.335 | 0.706
CC(C)NC(=O)[C@@]1(C)c2ccccc2C(=O)N(Cc2cc(F)cc(C(F)(F)F)c2)[C@H]1c1ccc(CO)cc1 | 0.86 | -0.0639 (inactive) | 0.102 (inactive) | -0.623 (inactive) | 1.76 | 0.341 (inactive) | 0.119 | 0.371 | 0.364 | 0.034 | 0.442 | 0.574 | 0.384 | -0.0501 (inactive) | 1.27 | 0.917 | 0.655 | 0.57 | -0.12 | 0.858
CC(C)C[C@@H]1NC(=O)[C@H]2C[C@@H](C(=O)NCCCCCCN(C)C)[C@@H](c3cccc(OCCO)c3)N2C1=O | 1.53 | -1.16 (inactive) | 0.184 (inactive) | -0.46 (inactive) | 2.12 | -0.0145 (inactive) | 0.173 | 1.19 | 1.04 | 0.0948 | 1.5 | 0.346 | 0.124 | -0.152 (inactive) | 1.01 | 1.21 | 0.317 | 1.35 | 1.74 | 1.1
O=C1C2C=CC(C(O)c3ccc([N+](=O)[O-])cc3)N(Nc3ccc([N+](=O)[O-])cc3)C2C(=O)N1c1ccccc1 (stereo not given) | 1.46 | 0.664 (inactive) | 1.53 (inactive) | 3.26 (inactive) | 3.28 | -0.956 (inactive) | 0.198 | -0.238 | 1.04 | 0.387 | 0.867 | 0.969 | 0.539 | -0.291 (inactive) | 0.818 | 1.29 | 0.301 | 0.255 | -0.12 | 0.69
C=CC[C@@H]1C=C[C@H](ON=C(C)CCN2CCc3nc(CC)c(CC)cc3C2)[C@@H](CO)O1 | 1.21 | -1.12 (inactive) | -0.0455 (inactive) | -0.384 (inactive) | 1.07 | 0.544 (inactive) | 0.0522 | 0.981 | 0.717 | -0.0435 | 1.17 | 0.0057 | 0.386 | 0.00248 (inactive) | -0.0543 | 0.491 | 0.609 | 1.14 | 0.907 | 1.8
C=CCN1C(=O)[C@]2(O[C@H](CCn3cc(CCO)nn3)[C@@H]([Si](C)(C)c3ccc(OC)cc3)[C@@H]2C)c2cc(N3CCOC3=O)ccc21 | 1.19 | -0.621 (inactive) | -0.111 (inactive) | -0.0506 (inactive) | 2.79 | -0.342 (inactive) | -0.271 | 0.432 | 0.231 | -0.256 | 1.62 | -0.286 | 0.223 | 2.29 (inactive) | 0.301 | 0.341 | -0.82 | -0.609 | -0.555 | 0.175
